Reference: PubChem BioAssay (NCI)
The panel holds about 83,000 compounds, 20% with a hit somewhere; the sample as a whole holds those more often.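 Values shown are percent growth following 48 h exposure of cells in 96-well plates to a single concentration of compound; below 10 was considered active.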 Unmarked numbers belong to inactive results. The source made the active and inactive calls.

How the values were obtained:
Assay in all cases: NCI-60 one-dose screen, 48 h (100 = growth as untreated, 0 = no growth, -100 = all killed)
HCT-15 colon = conditions: 10 µM unless noted
HT29 colon = conditions: 10 µM unless noted
SNB-75 CNS = conditions: 10 µM unless noted
SNB-19 CNS = conditions: 10 µM unless noted
U251 CNS = conditions: 10 µM unless noted
SK-MEL-5 melanoma = conditions: 10 µM unless noted
UACC-62 melanoma = conditions: 10 µM unless noted
LOX IMVI melanoma = conditions: 10 µM unless noted
SK-MEL-28 melanoma = conditions: 10 µM unless noted
SK-MEL-2 melanoma = conditions: 10 µM unless noted
EKVX NSCLC = conditions: 10 µM unless noted
SN12C renal = conditions: 10 µM unless noted
UO-31 renal = conditions: 10 µM unless noted
ACHN renal = conditions: 10 µM unless noted
CAKI-1 renal = conditions: 10 µM
A498 renal = conditions: 10 µM unless noted
CCRF-CEM leukemia = conditions: 10 µM unless noted
MOLT-4 leukemia = conditions: 10 µM unless noted
TK-10 renal = conditions: 10 µM unless noted

Structure (SMILES)	growth (HCT-15 colon)	growth (HT29 colon)	growth (SNB-75 CNS)	growth (SNB-19 CNS)	growth (U251 CNS)	growth (SK-MEL-5 melanoma)	growth (UACC-62 melanoma)	growth (LOX IMVI melanoma)	growth (SK-MEL-28 melanoma) [%]	growth (SK-MEL-2 melanoma)	growth (EKVX NSCLC) [%]	growth (SN12C renal)	growth (UO-31 renal)	growth (ACHN renal) [%]	growth (CAKI-1 renal)	growth (A498 renal)	growth (CCRF-CEM leukemia)	growth (MOLT-4 leukemia)	growth (TK-10 renal)
CCOC(=O)CSc1nnc(-c2cc3c([nH]c4ccccc43)c(-c3cccc(O)c3)n2)n1-c1ccc(C)cc1	42.7%	43%	63.3%	97.3%	54.9%	94.1%	85.2%	32.6%	79.9	37.7%	78.8	58.1%	72.6%	50.4	92.1%	96.8%	46.4%	17.4%	–
COc1ccc(-c2nn(-c3ccc(NC(=O)Nc4cc(C(F)(F)F)cc(C(F)(F)F)c4)cc3)cc2-c2ccncc2)cc1Cl	9.81% (active)	11.7%	34.4%	31.5%	11.8%	9.61% (active)	15.6%	15%	30.1	-38.3% (active)	21.7	17.2%	13.3%	18.5	5.4% (active)	0.688% (active)	9.25% (active)	–	–
CCOC(=O)NNc1nncc2ccccc12	101%	104%	120%	99.2%	97.2%	105%	101%	90.8%	122	119%	78.3	97%	90.4%	–	84.1%	96%	109%	94%	106%
O=C1CCC(c2c(O)cc(O)c3c(=O)c(O)c(-c4ccc(O)c(O)c4)oc23)N1 (stereo unspecified)	102%	84%	99.2%	108%	101%	101%	88.5%	96.9%	102	98.2%	106	105%	82.6%	–	–	92.1%	103%	92.2%	92.7%
COc1ccc(-n2c(-c3ccc(NC(=O)CCCl)cc3)nnc2-c2cc(OC)c(OC)c(OC)c2)cc1	41.1%	18.9%	90.9%	52%	34.4%	48.2%	48.1%	57.1%	27.8	48.3%	51.2	72.3%	43.8%	–	–	65.4%	16.8%	6.29% (active)	70.2%
Cc1ccc2oc(=O)cc(C3C(C#N)=C(N)Oc4c3ccc3ccccc43)c2c1 (stereo unspecified)	51.1%	38.8%	67.5%	84.9%	82.8%	61.1%	61.4%	75.4%	86.2	66.2%	77.6	92.6%	72.3%	99	–	89.1%	81.9%	46.3%	91.9%
CCc1c(C)c2cc3c(c(C)c2oc1=O)OCC(=O)N3	67.2%	64.1%	14.3%	64.3%	62%	81.1%	69.6%	65.3%	92.7	77.5%	35.9	72.9%	37.3%	–	–	43.6%	84.3%	80.7%	15.1%
COC(=O)c1ccc2c(c1)Oc1ccc(Cl)cc1-c1cc(C)nn1-2	91.6%	74.3%	63.3%	68.8%	19.1%	86%	84.7%	57.9%	106	100%	66.9	51.8%	82.2%	22.6	–	62.7%	78.8%	99.9%	–
CC[C@@]1(O)C(=O)OCc2c1cc1n(c2=O)Cc2c-1nc1ccccc1c2/C=N/OC(C)(C)C	11.2%	-13.9% (active)	0.198% (active)	5.74% (active)	-37.4% (active)	-66.3% (active)	-58.6% (active)	-58.5% (active)	14.3	-17.8% (active)	17	5.56% (active)	-64.8% (active)	–	–	-70.2% (active)	4.16% (active)	–	1.26% (active)
COC(=O)CCCNS(=O)(=O)c1cc(C(=O)Nc2ccc(NC(=O)c3cc(S(=O)(=O)NCCCC(=O)OC)c(O)c(O)c3O)cc2)c(O)c(O)c1O	92.1%	79.8%	95.1%	96.1%	70.3%	93.6%	76.7%	2.88% (active)	110	98.6%	84.3	85.3%	82.9%	109	–	104%	58.6%	87.6%	94.9%
O=C(O)c1ccc(-n2cc(/C=N/Nc3ccccc3F)c(-c3ccc(O)cc3)n2)cc1	73.1%	101%	82.8%	95.2%	86.9%	78%	46.5%	37%	97.1	91.5%	69.9	103%	49.1%	–	–	72.5%	–	39.1%	102%
COc1ccc(/C=C/C(=O)c2ccc(Oc3ncnc4ccccc34)cc2)cc1OC	24.3%	27.4%	74.8%	64.9%	50.9%	72.5%	76.9%	13.8%	104	89.8%	77.7	79%	51.1%	–	–	98.9%	46.4%	56.6%	96.6%
COc1ccc(-c2cc3ccc(N(C)C)cc3nc2N)c(F)c1	31%	7.61% (active)	55%	49.8%	31.3%	-62.7% (active)	48.2%	23.9%	38.4	47.9%	32.2	54%	39.3%	56.8	–	47.1%	39.7%	26.3%	49.1%
c1ccc(-c2nc3sc(C(c4ccccc4)c4ccccc4)nn3c2-c2ccccc2)cc1	87.9%	94.9%	85%	109%	102%	109%	89%	89.4%	102	81.3%	89.8	93.8%	90.8%	97.5	–	87.6%	100%	107%	–
O=C(O)c1cccc2oc(-c3ccccc3O)nc12	34.1%	36.1%	74.7%	67.8%	45.6%	58.1%	65%	4.75% (active)	77.9	71.2%	45	57.5%	54.3%	57.9	42.3%	47.8%	31.3%	66.4%	–
COc1ccc(Cn2cc(COc3ccc4c5ccnc(C)c5n(CCCc5ccccc5)c4c3)nn2)cc1	68.4%	43.5%	51%	84.4%	64.9%	79.1%	34.8%	70.3%	76.2	64.4%	101	69.1%	70.5%	–	–	88.8%	19.7%	38.4%	103%
